Screening results deposited in PubChem BioAssay by several laboratories.
Sampled rows, rich in hits. Any-hit rate of the full collection: about 12%.
Insulin prom up = insulin promoter activators in MIN6 cells, imaging, high-content screening, mouse beta cells; z-score at 5 µM; 0.3% of 190,000 active; MIN6 insulin promoter-GFP reporter; active compounds read high;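 active means z-score above 3 at 5 µM with at least 500 cells counted in the well; inconclusive means wells under 500 cells, flagged as cytotoxic or low count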
ROMK mod = ROMK potassium channel modulators, primary screen, cell-based, thallium flux, MLSMR library; ATP-sensitive inward rectifier potassium channel 1 (Homo sapiens), P48048; Tet-inducible ROMK, thallium flux fluorescence; actives lie on both sides; B-score at 10 µM; 2% of 130,000 active; AID 1918, 2009;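 active means signal ratio slope over the read window, or its plate-corrected B-score, at least 3 SD from the plate mean, either direction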;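 further: B-score of the F/F0 ratio slope over 7 to 12 s after thallium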
Target sequence (P48048 whole entry, looked up): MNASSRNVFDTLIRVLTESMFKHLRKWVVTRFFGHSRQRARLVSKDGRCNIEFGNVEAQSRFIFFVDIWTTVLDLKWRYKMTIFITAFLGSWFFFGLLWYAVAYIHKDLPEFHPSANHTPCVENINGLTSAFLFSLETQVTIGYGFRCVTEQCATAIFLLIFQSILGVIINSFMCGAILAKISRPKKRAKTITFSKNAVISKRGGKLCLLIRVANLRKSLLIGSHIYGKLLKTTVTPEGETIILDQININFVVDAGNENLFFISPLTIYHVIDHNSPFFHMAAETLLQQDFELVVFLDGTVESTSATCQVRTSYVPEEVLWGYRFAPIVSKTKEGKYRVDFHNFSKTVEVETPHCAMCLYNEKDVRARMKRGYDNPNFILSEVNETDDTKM
Insulin prom inh = inhibitors of insulin promoter-driven GFP, primary screen, imaging, TRM-6 cells (human fetal islet line), eGFP reporter, cell count. 0.9% of 130,000 active. AID 1273, 2008. inhibition, % at 2 µM. reporter expression induced with tamoxifen;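 active means inhibition above the mean plus 3 SD, with well images judged a real hit on visual review, cut at about 60% in these data, passing the limit was not always enough; inconclusive means inhibition over the cutoff but images rejected on review; inactive means inhibition not above the cutoff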
KCC2 mod = KCC2 cotransporter modulators, thallium flux, primary screen, cell-based, HEK293 KCC2, FluoZin-2 fluorescence, MLSMR | KCC2 cells, thallium flux FluoZin-2 fluorescence | 2.2% of 190,000 active | AID 1456, 2008 | B-score of Tl+ flux slope (higher = more flux/activation; lower = inhibition) at 10 µM;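 active means thallium flux slope and its plate-corrected score both differing from the plate sample mean at a set confidence after two filtering rounds, in either direction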;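 further: slope of fluorescence scaled to starting intensity during 10 to 20 s after thallium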
L major viab = Leishmania major promastigote growth inhibition, primary screen; Leishmania major promastigotes, resazurin fluorescence viability; inhibition, % at 10 µM; 9% of 200,000 active; AID 1063, 2008; in the data active means inhibition above about 50%;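 further: promastigotes grown with compound for 44 hours at 28 °C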
WT yeast gro inh = growth inhibition of WT strain, primary screen, mitochondrial fusion inhibitor project, WT and mutant strains, chemical genetic. 2.1% of 190,000 active. mitochondrial fusion phenotypic screen. inhibition, % at 10 µM. AID 1362, 2008; in the data active means inhibition above about 58%; tested in S. cerevisiae
Large screens that a line does not name were inactive.

COc1ccc(S(=O)(=O)N2CCOCC2)cc1NC(=O)CN1CCC(Cc2ccccc2)CC1	L major viab 99
C(=C\c1ccccc1)/CSc1nnc(-c2cnccn2)n1Cc1ccco1	L major viab 100 (no result: Insulin prom up, ROMK mod, KCC2 mod)
CCOc1cnc(C(=O)NNC(=O)C(Br)C(C)C)o1 (stereo not drawn)	none (no result: Insulin prom inh)
CCOC(=O)C(=O)Cc1nc2ccccc2s1	none (no result: ROMK mod, Insulin prom inh, L major viab, WT yeast gro inh)
COc1ccc(-c2cc(C(F)F)n3ncc(C(=O)Nc4cnn(Cc5ccccc5)c4)c3n2)cc1	none (no result: ROMK mod, Insulin prom inh)
OCC1(Cc2ccccc2)CCN(Cc2cnn(-c3ccccc3F)c2)CC1	L major viab 87.7 (no result: ROMK mod, Insulin prom inh)
c1ccc2c3c([nH]c2c1)-c1[nH]ncc1CC3	none
CC1(C)C2CC=C(/C=N/NC(=O)c3ccccc3O)C1C2 (stereo not drawn)	none
CCc1ccc(NC(=O)N2CCN(c3ccc(F)cc3)CC2)cc1	none (no result: Insulin prom up, Insulin prom inh)
CCN(CC)Cc1c(O)ccc2c(-c3ccccc3)cc(=O)oc12	none
Cc1ccc(-c2nnc(Cc3ccc(Cl)cc3)o2)cc1	none (no result: ROMK mod, Insulin prom inh)
COc1ccc(CCNC(=O)C2CC(c3cccc(F)c3)=NO2)cc1 (stereo not drawn)	none (no result: ROMK mod, Insulin prom inh, L major viab, WT yeast gro inh)
COc1ccc(CCNC(=O)CCS(=O)(=O)c2ccc(Br)cc2)cc1OC	none
COc1cccc(/C=N/NC(=O)c2cnn(-c3ccccc3)c2N)c1	none (no result: Insulin prom inh, L major viab, WT yeast gro inh)
S=C(Nc1ccccc1Cl)N(Cc1ccccc1)Cc1ccccn1	WT yeast gro inh 64.5
COc1ccc(OC)c(NC(=S)NCCCN2CCOCC2)c1	L major viab 62 (no result: ROMK mod)
CCCCNCCOCCOc1ccccc1-c1ccccc1	L major viab 91.7
CSCc1ccc(C(=O)NCc2ccc(F)cc2)cc1	L major viab 56 (no result: ROMK mod)
O=C(COC(=O)c1cc(-c2cccc3ccccc23)nc2ccccc12)NC1CCS(=O)(=O)C1 (stereo not drawn)	L major viab 69 (no result: ROMK mod)
CCCSc1ccc(-c2nn(-c3ccccc3)cc2/C=C(/C#N)C(=O)NCCCOC)cc1	L major viab 86
O=C(NN1CCOCC1)c1cc(-c2ccc(Br)cc2)nc2ccccc12	L major viab 58.5
CC(C)CC(NC(=O)C1CCCCC1)C(=O)N1CCN(c2ccccn2)CC1 (stereo not drawn)	none (no result: Insulin prom up)
COc1ccc(NC(=O)C2CCC(C(C)(C)C)CC2)cc1S(=O)(=O)N1CCCCC1 (stereo not drawn)	L major viab 99 (no result: ROMK mod)
COC(=O)C1CCN(C(=O)Cc2c(OC)ccc3cc(Br)ccc23)CC1	none (no result: ROMK mod, Insulin prom inh)
COC(=O)c1ccc2nc(Nc3nc4ccc(F)cc4s3)sc2c1	none (no result: ROMK mod)
Cc1cccc(C)c1OCc1nnc(NC(=O)CSc2ccc(Cl)cc2)s1	L major viab 58.9 (no result: ROMK mod)
CCCNC(=O)c1ccccc1NC(=O)CN(c1ccccc1OCC)S(C)(=O)=O	none (no result: ROMK mod)
Cc1onc(-c2ccccc2Cl)c1C(=O)N1CCN(Cc2ccc3c(c2)OCO3)CC1	none (no result: Insulin prom up)
Cc1ccc(C2CC(=O)Nc3c2ccc2ccccc32)cc1[N+](=O)[O-] (stereo not drawn)	L major viab 95
CCC(=O)Nc1ccc(S(=O)(=O)N2CCc3ccccc3C2)cc1	none (no result: ROMK mod, Insulin prom inh)
N/C(Cc1cccc2ccccc12)=N\OC(=O)c1cccs1	L major viab 58
Cc1ccccc1/C=N/NC(=O)Cn1cnc([N+](=O)[O-])n1	none
CCN1CCN(C(=S)Nc2ccc3nc(N4CCN(CC)CC4)cc(C)c3c2)CC1	none
COc1ccc2nc(N/C(=N/S(=O)(=O)c3cccs3)c3ccccc3Cl)sc2c1	none (no result: Insulin prom inh)
CCCOc1nc2c(c(=O)n(C)c(=O)n2C)n1Cc1cccc2ccccc12	Insulin prom up inconclusive, L major viab 65 (no result: Insulin prom inh, KCC2 mod)
COc1ccc(NC(=O)N2CCCC(c3nc(-c4ccc(C(C)C)cc4)no3)C2)cc1 (stereo not drawn)	WT yeast gro inh 72.2 (no result: ROMK mod, Insulin prom inh)
CCc1ccc(-c2cc(C(=O)NN3CCOCC3)c3ccccc3n2)cc1	none
COC(=O)Cn1c(=NC(=O)c2ccc(OC)cc2)sc2cc(OC)ccc21	none (no result: ROMK mod, Insulin prom inh)
CCCN1C(=O)c2cccc3c(N4CCCCC4)ccc(c23)C1=O	L major viab 73 (no result: Insulin prom up)
CCOc1ccc2c(c1)C(N(CCN1CCOCC1)C(=S)Nc1ccccc1OC)CC(C)(C)O2 (stereo not drawn)	L major viab 59 (no result: Insulin prom up)
COc1ccccc1NS(=O)(=O)c1cc(NC(=O)c2cc(=O)[nH]c3ccccc23)ccc1N1CCOCC1	none (no result: ROMK mod, Insulin prom inh, L major viab, WT yeast gro inh)
CCCC(=O)NC(Nc1ccc(S(=O)(=O)Nc2ncccn2)cc1)(C(=O)OCC)C(F)(F)F (stereo not drawn)	none (no result: ROMK mod, Insulin prom inh)
COc1ccccc1/C=C\C=N\n1c(C2CCCCC2)n[nH]c1=S	WT yeast gro inh 70 (no result: ROMK mod)
COC(=O)c1ccccc1NC(=O)C1CCN(S(=O)(=O)c2cc(C)ccc2OC)CC1	L major viab 76 (no result: ROMK mod, KCC2 mod)
COc1cc(/C=C(\C#N)c2nc3ccccc3s2)cc([N+](=O)[O-])c1O	WT yeast gro inh 67
CC(C)N(Cc1nc(-c2ccc(Cl)cc2)no1)C(=O)CN(C)S(=O)(=O)c1ccc(Cl)cc1	none (no result: ROMK mod, KCC2 mod)
COc1nc(OC)nc(N2CCC(C(=O)NCc3cccs3)CC2)n1	Insulin prom up 3.5
CCN1CCCC1CNC(=O)c1cc2c(-c3cccc(OC)c3)nn(C)c2s1 (stereo not drawn)	L major viab 81.8
CCN(CC)CCn1c(NCc2ccco2)nc2ccccc21	none (no result: Insulin prom up, ROMK mod)
COc1ccc(OC)c(NC(=O)CSc2nc3ccccc3cc2Cc2ccccc2)c1	L major viab 82 (no result: ROMK mod, KCC2 mod)
CCCSc1ccc2nc(-c3ccccc3)cn2c1	WT yeast gro inh 70 (no result: Insulin prom inh)
COc1ccc(-c2csc(Nc3ccccc3)n2)cc1	WT yeast gro inh 69 (no result: ROMK mod, Insulin prom inh)
CN1CCN(NC(=O)CN2C(=O)/C(=C/c3ccccc3Cl)SC2=S)CC1	none (no result: ROMK mod, Insulin prom inh, KCC2 mod)
CN(C)CCOCCOc1ccc(Cl)cc1Br	L major viab 92.6 (no result: Insulin prom inh)
O=C(NCc1ccco1)c1cc2ccc(O)cc2oc1=O	Insulin prom inh 92 (no result: ROMK mod, KCC2 mod)
N/C(=N\N=C\c1ccnc2ccccc12)SC1CC(=O)N(c2ccc(Br)cc2)C1=O (stereo not drawn)	none (no result: ROMK mod, KCC2 mod)
Cc1c(CN(C)C(=O)c2ccc(Br)o2)cnn1C	none (no result: Insulin prom up, KCC2 mod)
Cc1ccsc1/C=N/NC(=S)NCCc1ccccc1	WT yeast gro inh 69 (no result: Insulin prom inh)
CCS(=O)(=O)N1CCN(Cc2c[nH]c3ccccc23)CC1	none (no result: Insulin prom inh)
CN1CCN(CCCNC(=O)c2cc3c(=O)n(C)c4ccccc4c3s2)CC1	L major viab 98 (no result: ROMK mod, Insulin prom inh, KCC2 mod)
CC(C)NCCOCCOc1ccc(Cl)cc1Br	L major viab 94.5
COc1ccc(Nc2nc(-c3c[nH]c4ccccc34)cs2)cc1	L major viab 85
